From PubChem BioAssay
The full list was thinned out, with hits kept by preference.
aSyn tox rescue: qHTS of alpha-syn Inhibitors: NCGC Sytravon Library Screen | S. cerevisiae alpha-synuclein toxicity rescue, BacTiter-Glo growth, 24 h | Potency, µM (titrated, usually from 46.1 µM), usual class: activators | actives 0.02% (n = 94,000); active = well fitted activation curve with a large enough effect
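Growth restoration measured by BacTiter-Glo luminescence after 24 hr at 30 deg C; alpha-synuclein yeast, raffinose-pregrown to mid-log, were added at OD600=0.02 in galactose medium onto pinned compounds.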
Of the large screens only hits and unclear results are named; the others gave an inactive call.

O=S(=O)(Nc1ccc2nc(-c3ccc(F)cc3)oc2c1)c1ccccc1	aSyn tox rescue 20µM
CC(C)c1nn2c(=O)cc(COC(=O)c3ccc(NC(=O)COc4ccccc4)cc3)nc2s1	none
COc1ccc(OC)c(CCNC(=O)c2cc3c(=O)oc4ccc(C)cc4c3s2)c1	none
Cc1nc2ccc(S(=O)(=O)NC(CC(C)C)C(=O)NCc3ccc(Cl)cc3)cc2s1 (stereo not given)	none
Cc1ccc2nc(N(Cc3cccnc3)C(=O)Cc3ccccc3)sc2c1	none
Cc1noc(Cn2c(=O)c3cc4c(cc3n(CC(=O)Nc3ccccc3F)c2=O)OCO4)n1	none
Cc1cc(C)cc(-n2c(C)nc3cc(C(=O)NCc4ccccc4Cl)ccc32)c1	none
COC(=O)c1ccc(C(=O)OC)c(NC(=O)N2CC3CCCN3c3ccccc32)c1 (stereo not given)	none
CCCCN(C)C(=O)Cn1c(SCC(=O)Nc2ccc(C)c(C)c2)nc2ccccc21	none
CC(C)OCCCNC(=O)CN1C(=O)COc2ccc(S(=O)(=O)N3CCOCC3)cc21	none
CCCS(=O)(=O)c1nc(S(=O)(=O)c2ccc(C)cc2)c(NCc2ccccc2Cl)s1	none
Cc1ccc(/C=C(\C#N)c2nc3ccccc3c(=O)[nH]2)cc1	none
Cc1ccc(NC(=O)c2cc(S(=O)(=O)N3CCCCCC3)ccc2F)cc1F	none
COc1cccc(C(=O)Nc2cccc(C(=O)OCc3cc(=O)n4c(C)csc4n3)c2)c1	none
CSc1cccc(NC(=O)CC(c2ccc(F)cc2)N2Cc3ccccc3C2=O)c1 (stereo not given)	none
COc1ccc(Cl)cc1NC(=O)[C@H]1O[C@@H]2OC(C)(C)O[C@@H]2[C@H]2OC(C)(C)O[C@H]21	none
Clc1cccc(CNc2cc(-c3ccccc3)nc3nncn23)c1	none
CCOc1cc(C2NC(=O)c3c(sc4c3CCN(C)C4)N2)ccc1OC(=O)c1ccccc1Cl (stereo not given)	none
COc1ccc(OCC(=O)OCc2cc(=O)n3cc(C)sc3n2)cc1	none
O=C(CCn1c(=O)c2cccn2c2cccnc21)NCc1ccc(F)cc1	none
Cc1cccc(OCC(=O)Nc2ccccc2C(=O)OCc2cc(=O)n3nc(C)sc3n2)c1	none
COc1ccccc1NC(=O)Cn1c(=O)n(CC(=O)NCc2ccccc2Cl)c(=O)c2sccc21	none
Cc1ccccc1CNCc1c(C(=O)O)c(C)n(Cc2ccc(F)cc2Cl)c1C	none
COc1ccc(CNC(=O)CN(c2ccccc2OC)S(=O)(=O)c2ccc(C)cc2)cc1	none
COc1ccc(-c2c(C)c3ccc(O)c(CN4CCC(C)CC4)c3oc2=O)cc1OC	none
COc1ccc(-c2cc(C(F)(F)F)n3nc(C(=O)Nc4sc5c(c4C(=O)OC(C)C)CCC(C)C5)cc3n2)cc1 (stereo not given)	none
CCOC(=O)C1CCN(S(=O)(=O)c2ccc(N3CCCCS3(=O)=O)cc2)CC1	none
Cc1cc(Nc2cccc(Br)c2)n2c(nc3ccccc32)c1C#N	none
Cc1ccc2[nH]c(CSc3nnc(NC(=O)COc4ccccc4)s3)cc(=O)c2c1	none
Cn1cc(C(=O)NCCc2ccccc2)c(=O)c2cc(S(=O)(=O)N3CCCCCC3)ccc21	none
CC(=O)c1ccc(NC(=O)c2c3c(nc4ccccc24)C(=O)N(C2CCCCC2)C3)cc1	none
O=C(C1COc2ccccc2O1)N(Cc1cccnc1)c1nc2c(Cl)cccc2s1 (stereo not given)	none
CCOC(=O)c1c(C)[nH]c(C)c1S(=O)(=O)N(C)CC(=O)N1CCN(c2cccc(C)c2C)CC1	none
CCN1CCc2c(sc(-n3cccc3)c2C(C)NC(=O)Nc2cc(Cl)c(OC)cc2OC)C1 (stereo not given)	none
O=C(COc1ccc([N+](=O)[O-])cc1)N1CCC(c2nc3ccccc3s2)CC1	none
CCN(CC)S(=O)(=O)c1ccc2c(c1)N(CC(=O)N1CCN(c3cccc(C)c3C)CC1)C(=O)CO2	none
Cc1nc(N2CCCC2)ncc1C(=O)N1CCN(c2ccccc2F)CC1	none
CC(=O)c1ccc(NC(=O)Nc2nnc(N3CCCC(C)C3)s2)cc1 (stereo not given)	none
COc1ccc(CCNC(=O)c2ccc3c(c2)N(Cc2c(F)cccc2Cl)C(=O)CS3)cc1OC	none
CCn1c(CN2CCCCC2)nc2cc(NC(=O)COc3ccc(C(C)(C)C)cc3)ccc21	none
Cc1cccc2sc(N(Cc3cccnc3)C(=O)CCc3ccccc3)nc12	none
CCc1ccc(NC(=O)c2cc(S(=O)(=O)NC3CCCC3)ccc2F)cc1	none
O=C(NCc1ccc2c(c1)CCN2C(=O)c1ccccc1)c1ccco1	none
CCOC(=O)N1CCN(Cc2nc3cc(NC(=O)c4ccccc4Cl)ccc3n2C(C)C)CC1	none
Cc1ccccc1-c1noc(CSc2nc(-c3ccc(F)cc3)cc(=O)[nH]2)n1	none
COc1ccccc1NC(=O)Cn1c(=O)n(-c2ccc(C)cc2)c(=O)c2c1cnn2C	none
CC(C)c1ccc(Nc2c(-c3ccccc3O)nc3cnccn23)cc1	aSyn tox rescue 22µM
CCc1ccc(NC(=O)CSC2=Nc3ccccc3C3=NC(CCC(=O)NCCc4ccccc4)C(=O)N23)cc1 (stereo not given)	none
Cc1c(Cl)ccc2sc(N3CCN(C(=O)C(C)C)CC3)nc12	none
Cc1cc(Cl)ccc1NC(=O)C1CCN(S(=O)(=O)c2ccc3[nH]c(=O)ccc3c2)CC1	none
Cc1cc2nc(-c3cccc(NC(=O)c4cccc5ccccc45)c3)oc2cc1C	none
CCOC(=O)c1ccc(NC(=O)CC2C(=O)N(c3ccccc3)C(=O)N2C2CCCCC2)cc1 (stereo not given)	none
CC(NC(=O)CCCC1=NS(=O)(=O)c2ccccc2N1)c1ccccc1 (stereo not given)	none
Cc1ccc(C)c(OCCn2cc(C(=O)c3cccs3)c3ccccc32)c1	none
Cc1ccc(OCC(=O)NCC2(N3CCOCC3)CCCCC2)cc1C	none
CCOc1ccc(CC(=O)Nc2nnc3n2CCS3)cc1	none
CCOc1ccc2nc(N3CCN(C(=O)c4ccc5c(c4)CCCC5)CC3)sc2c1	none
Cc1ccc(CCNC(=O)CS(=O)Cc2nc(-c3ccccc3C)oc2C)cc1 (stereo not given)	none
COc1cc2ccccc2cc1C(=O)N1CCN(c2nc3c(C)cc(C)cc3s2)CC1	none
COc1ccccc1NC(=O)c1c(NCc2ccc(C)o2)sc2c1CCC(C)C2 (stereo not given)	none
Cc1ccc(N2C(=O)CSC23C(=O)N(CC(=O)NCc2ccccc2)c2ccccc23)cc1C (stereo not given)	none
Cc1cc(C)c(NC(=O)CSc2nc3ccccc3nc2N2CCCCC2)c(C)c1	none
COC(=O)c1ccc(NC(=O)CCn2cnnn2)cc1	none
Cc1cccc2sc(N(Cc3cccnc3)C(=O)Cc3ccccc3)nc12	aSyn tox rescue 10µM
Cc1ccc(Cn2c(CNS(=O)(=O)c3ccc(Cl)s3)nc3cccnc32)cc1	none
Cc1nc2cccnc2n1-c1cccc(C(=O)N2CCN(c3cccc(Cl)c3)CC2)c1	none
CCOC(=O)c1ccc(NC(=O)c2c(N3CCCC3=O)c3cc(OC)ccc3n2C)cc1	none
Cn1c(/C(C#N)=C/c2ccc(C(F)(F)F)cc2)nc2ccccc21	aSyn tox rescue 2.5µM
Cc1cc(C)cc(C(=O)Nc2ccc(-c3nc4ncccc4o3)cc2)c1	none
COc1ccc(NC(=O)c2c(NCc3ccc(C)o3)sc3c2CCC(C)C3)cc1 (stereo not given)	aSyn tox rescue 14µM
Cc1cccc2sc(N(Cc3cccnc3)C(=O)c3ccco3)nc12	none
